# What was measured:
# Assay in all cases: DAPPL (digital affinity profiling via proximity ligation, sequencing); 10 mM Tris-HCl pH 7.5, 50 mM NaCl, 1 mM DTT, 4% glycerol, room temperature, 30 min; GST-TFs on glutathione beads, 16-mer random dsDNA library, 0.1% formaldehyde crosslink after washing; high values mean tight binding
# FEV = molecular target: T1, FEV (Homo sapiens, UniProt Q99581 1-238); settings: protein: recombinant; tags: N-terminal GST; dsDNA, one strand shown
# T1 sequence: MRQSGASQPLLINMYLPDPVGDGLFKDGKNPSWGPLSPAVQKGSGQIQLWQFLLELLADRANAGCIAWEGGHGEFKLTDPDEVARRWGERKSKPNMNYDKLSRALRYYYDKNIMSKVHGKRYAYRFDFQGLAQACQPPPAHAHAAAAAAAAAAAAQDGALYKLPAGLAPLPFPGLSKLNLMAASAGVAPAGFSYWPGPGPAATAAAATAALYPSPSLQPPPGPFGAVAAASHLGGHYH
# Procedure, shortened: (§1)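 Beads coated with glutathione captured GST-fused human transcription factors that had been expressed in yeast, and the factors were then given DNA barcodes and pooled with a tag-only sample. The pools were incubated with 200 nmole of a random double-stranded 16-mer DNA library in Tris/NaCl/DTT/glycerol buffer for 30 min at room temperature, washed, crosslinked with 0.1% formaldehyde and proximity-ligated with BsaI/T4 ligase at 37 °C for 1 h. PCR amplification and Illumina NextSeq500 sequencing came last. Binding signal is each hexamer's read frequency for a factor divided by its frequency for the tag-only sample.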
# ETV5 = ETV5 (Homo sapiens, UniProt P41161 1-510); settings: protein: recombinant; tags: N-terminal GST; dsDNA, one strand shown
# Sequence of ETV5 (P41161 whole entry): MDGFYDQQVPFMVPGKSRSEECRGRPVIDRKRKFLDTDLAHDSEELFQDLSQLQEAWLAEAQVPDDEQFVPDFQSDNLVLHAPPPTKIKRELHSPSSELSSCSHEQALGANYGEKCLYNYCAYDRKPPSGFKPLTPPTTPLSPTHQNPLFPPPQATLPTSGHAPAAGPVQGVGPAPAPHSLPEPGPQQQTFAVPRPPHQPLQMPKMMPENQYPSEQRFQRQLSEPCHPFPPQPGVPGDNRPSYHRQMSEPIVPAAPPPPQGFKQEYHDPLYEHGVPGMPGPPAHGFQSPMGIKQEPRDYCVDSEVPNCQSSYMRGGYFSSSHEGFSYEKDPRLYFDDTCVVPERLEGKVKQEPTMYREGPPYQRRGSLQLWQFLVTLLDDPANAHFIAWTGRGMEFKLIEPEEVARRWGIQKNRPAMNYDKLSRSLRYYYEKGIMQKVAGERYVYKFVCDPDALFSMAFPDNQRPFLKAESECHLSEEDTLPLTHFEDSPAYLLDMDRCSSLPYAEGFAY
# Procedure, shortened: as §1
# HSF1 = HSF1 (Homo sapiens, UniProt Q00613 1-529); settings: protein: recombinant; tags: N-terminal GST; chain copies: 3; dsDNA, one strand shown
# Sequence of HSF1 (Q00613 whole entry): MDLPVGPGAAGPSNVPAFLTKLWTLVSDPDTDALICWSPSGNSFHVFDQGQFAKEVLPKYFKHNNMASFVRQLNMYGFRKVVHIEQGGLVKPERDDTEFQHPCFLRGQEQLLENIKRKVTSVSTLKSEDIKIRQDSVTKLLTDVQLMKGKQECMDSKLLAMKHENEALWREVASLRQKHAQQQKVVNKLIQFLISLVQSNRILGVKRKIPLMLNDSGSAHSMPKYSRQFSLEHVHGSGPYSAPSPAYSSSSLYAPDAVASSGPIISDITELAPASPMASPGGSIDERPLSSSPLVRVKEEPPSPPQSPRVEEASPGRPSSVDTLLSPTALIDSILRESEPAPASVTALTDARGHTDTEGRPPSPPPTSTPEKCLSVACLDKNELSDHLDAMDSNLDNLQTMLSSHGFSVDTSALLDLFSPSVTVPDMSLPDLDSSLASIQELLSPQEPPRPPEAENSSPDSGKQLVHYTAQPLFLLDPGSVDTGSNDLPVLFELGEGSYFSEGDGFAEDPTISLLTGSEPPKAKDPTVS
# Procedure, shortened: as §1
# SPIC = molecular target: T2, SPIC (Homo sapiens, UniProt Q8N5J4 1-248); settings: protein: recombinant; tags: N-terminal GST; dsDNA, one strand shown
# T2 sequence: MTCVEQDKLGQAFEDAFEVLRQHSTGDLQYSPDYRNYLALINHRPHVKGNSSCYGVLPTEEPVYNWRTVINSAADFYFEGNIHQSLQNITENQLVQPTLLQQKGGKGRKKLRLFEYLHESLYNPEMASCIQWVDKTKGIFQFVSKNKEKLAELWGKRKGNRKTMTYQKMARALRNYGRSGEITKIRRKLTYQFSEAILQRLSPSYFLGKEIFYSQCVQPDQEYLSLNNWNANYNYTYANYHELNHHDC
# Procedure, shortened: as §1
# ELF4 = ELF4 (Homo sapiens, UniProt Q99607 1-663); settings: protein: recombinant; tags: N-terminal GST; dsDNA, one strand shown
# Sequence of ELF4 (Q99607 whole entry): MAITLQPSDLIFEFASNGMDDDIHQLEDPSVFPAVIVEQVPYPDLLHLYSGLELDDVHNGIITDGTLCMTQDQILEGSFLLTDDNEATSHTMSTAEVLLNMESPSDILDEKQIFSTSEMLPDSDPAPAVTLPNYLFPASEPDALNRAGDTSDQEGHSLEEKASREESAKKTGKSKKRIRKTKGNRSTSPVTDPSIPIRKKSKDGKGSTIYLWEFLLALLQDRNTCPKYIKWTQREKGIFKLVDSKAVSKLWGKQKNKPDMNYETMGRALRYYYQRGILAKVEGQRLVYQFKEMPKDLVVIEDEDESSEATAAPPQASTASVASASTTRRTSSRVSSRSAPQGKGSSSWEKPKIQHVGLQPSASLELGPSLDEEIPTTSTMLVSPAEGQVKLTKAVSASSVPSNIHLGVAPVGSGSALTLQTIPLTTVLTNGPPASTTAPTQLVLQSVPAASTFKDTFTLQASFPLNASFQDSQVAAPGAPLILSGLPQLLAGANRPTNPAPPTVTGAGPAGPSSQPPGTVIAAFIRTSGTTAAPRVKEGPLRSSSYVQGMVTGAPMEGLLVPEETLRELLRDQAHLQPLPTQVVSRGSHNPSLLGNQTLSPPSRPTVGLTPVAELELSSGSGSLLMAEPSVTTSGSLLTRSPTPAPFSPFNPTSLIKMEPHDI
# Procedure, shortened: as §1
# ELK4 = molecular target: T3, ELK4 (Homo sapiens, UniProt P28324-2 1-405); settings: protein: recombinant; tags: N-terminal GST; dsDNA, one strand shown
# T3 sequence: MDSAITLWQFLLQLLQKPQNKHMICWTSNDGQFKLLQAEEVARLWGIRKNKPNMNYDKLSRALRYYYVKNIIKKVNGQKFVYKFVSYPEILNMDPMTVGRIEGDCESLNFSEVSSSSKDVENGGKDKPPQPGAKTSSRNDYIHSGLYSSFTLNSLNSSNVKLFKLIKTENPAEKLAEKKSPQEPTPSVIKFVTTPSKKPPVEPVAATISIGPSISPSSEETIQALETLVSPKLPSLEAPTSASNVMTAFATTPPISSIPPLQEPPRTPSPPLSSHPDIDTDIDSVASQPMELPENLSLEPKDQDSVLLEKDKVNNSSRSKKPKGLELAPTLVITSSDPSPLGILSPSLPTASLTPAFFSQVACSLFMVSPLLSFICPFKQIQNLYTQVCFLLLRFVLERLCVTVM
# Procedure, shortened: as §1
# ETV2 = molecular target: T4, ETV2 (Homo sapiens, UniProt O00321 1-342); settings: protein: recombinant; tags: N-terminal GST; dsDNA, one strand shown
# T4 sequence: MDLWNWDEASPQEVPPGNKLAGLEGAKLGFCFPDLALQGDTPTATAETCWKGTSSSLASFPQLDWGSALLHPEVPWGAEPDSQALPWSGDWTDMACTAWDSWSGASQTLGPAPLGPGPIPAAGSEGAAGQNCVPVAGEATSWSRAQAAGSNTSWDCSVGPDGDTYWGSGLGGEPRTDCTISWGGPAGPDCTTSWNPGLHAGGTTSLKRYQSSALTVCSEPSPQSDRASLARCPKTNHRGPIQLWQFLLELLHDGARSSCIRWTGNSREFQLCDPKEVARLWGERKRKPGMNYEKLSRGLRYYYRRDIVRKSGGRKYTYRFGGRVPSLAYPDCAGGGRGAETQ
# Procedure, shortened: as §1
# ELF3 = molecular target: T5, ELF3 (Homo sapiens, UniProt P78545 1-371); settings: protein: recombinant; tags: N-terminal GST; dsDNA, one strand shown
# T5 sequence: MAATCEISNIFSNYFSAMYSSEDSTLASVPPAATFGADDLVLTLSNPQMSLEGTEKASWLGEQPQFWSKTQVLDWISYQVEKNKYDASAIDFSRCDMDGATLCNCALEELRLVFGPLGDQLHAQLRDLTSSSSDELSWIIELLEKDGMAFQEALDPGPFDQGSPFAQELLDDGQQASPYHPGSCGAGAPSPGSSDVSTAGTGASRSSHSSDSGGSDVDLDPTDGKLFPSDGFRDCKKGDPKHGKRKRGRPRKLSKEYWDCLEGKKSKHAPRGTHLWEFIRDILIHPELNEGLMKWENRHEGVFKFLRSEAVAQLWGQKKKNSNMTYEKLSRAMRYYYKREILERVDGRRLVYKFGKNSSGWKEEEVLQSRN
# Procedure, shortened: as §1
# CRX = CRX (Homo sapiens, UniProt O43186 1-299); settings: protein: recombinant; tags: N-terminal GST; dsDNA, one strand shown
# Sequence of CRX (O43186 whole entry): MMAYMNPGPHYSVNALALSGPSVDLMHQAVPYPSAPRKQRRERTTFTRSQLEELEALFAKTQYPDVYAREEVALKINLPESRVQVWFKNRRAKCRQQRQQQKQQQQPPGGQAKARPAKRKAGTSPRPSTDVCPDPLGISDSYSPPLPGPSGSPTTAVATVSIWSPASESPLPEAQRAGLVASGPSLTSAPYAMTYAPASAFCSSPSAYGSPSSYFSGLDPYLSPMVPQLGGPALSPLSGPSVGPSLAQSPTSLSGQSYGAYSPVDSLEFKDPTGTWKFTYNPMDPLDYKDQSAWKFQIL
# Procedure, shortened: as §1
# ETV1 = ETV1 (Homo sapiens, UniProt P50549 1-477); settings: protein: recombinant; tags: N-terminal GST; dsDNA, one strand shown
# Sequence of ETV1 (P50549 whole entry): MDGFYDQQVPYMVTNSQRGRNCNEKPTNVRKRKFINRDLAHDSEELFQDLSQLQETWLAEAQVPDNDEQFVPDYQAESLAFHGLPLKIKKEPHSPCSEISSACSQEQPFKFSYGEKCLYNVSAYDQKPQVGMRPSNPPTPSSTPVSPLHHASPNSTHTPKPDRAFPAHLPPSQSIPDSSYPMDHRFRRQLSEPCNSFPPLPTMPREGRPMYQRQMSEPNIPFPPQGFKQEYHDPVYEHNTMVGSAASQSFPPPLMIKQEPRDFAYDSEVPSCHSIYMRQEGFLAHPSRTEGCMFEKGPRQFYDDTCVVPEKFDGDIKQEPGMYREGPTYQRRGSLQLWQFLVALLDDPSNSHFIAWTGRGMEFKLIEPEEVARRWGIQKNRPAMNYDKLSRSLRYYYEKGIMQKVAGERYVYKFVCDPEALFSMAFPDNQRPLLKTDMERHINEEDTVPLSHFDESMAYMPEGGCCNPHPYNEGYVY
# Procedure, shortened: as §1
# ERF = molecular target: T6, ERF (Homo sapiens, UniProt P50548 1-548); settings: protein: recombinant; tags: N-terminal GST; dsDNA, one strand shown
# T6 sequence: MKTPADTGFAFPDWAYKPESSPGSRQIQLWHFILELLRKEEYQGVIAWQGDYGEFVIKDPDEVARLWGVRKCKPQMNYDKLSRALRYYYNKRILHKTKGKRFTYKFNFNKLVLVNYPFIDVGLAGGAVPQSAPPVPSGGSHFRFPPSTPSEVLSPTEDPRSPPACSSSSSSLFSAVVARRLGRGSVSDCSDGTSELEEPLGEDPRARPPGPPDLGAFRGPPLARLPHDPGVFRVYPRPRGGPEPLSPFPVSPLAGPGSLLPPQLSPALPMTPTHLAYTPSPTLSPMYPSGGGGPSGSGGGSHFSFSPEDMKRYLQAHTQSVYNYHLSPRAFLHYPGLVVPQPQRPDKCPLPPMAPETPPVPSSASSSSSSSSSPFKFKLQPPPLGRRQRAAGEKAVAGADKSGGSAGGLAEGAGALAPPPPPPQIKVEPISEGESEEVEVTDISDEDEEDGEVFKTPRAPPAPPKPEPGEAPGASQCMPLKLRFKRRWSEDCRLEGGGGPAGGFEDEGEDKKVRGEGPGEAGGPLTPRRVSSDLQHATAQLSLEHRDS
# Procedure, shortened: as §1
# ETV3L = molecular target: T7, ETV3L (Homo sapiens, UniProt Q6ZN32 1-361); settings: protein: recombinant; tags: N-terminal GST; dsDNA, one strand shown
# T7 sequence: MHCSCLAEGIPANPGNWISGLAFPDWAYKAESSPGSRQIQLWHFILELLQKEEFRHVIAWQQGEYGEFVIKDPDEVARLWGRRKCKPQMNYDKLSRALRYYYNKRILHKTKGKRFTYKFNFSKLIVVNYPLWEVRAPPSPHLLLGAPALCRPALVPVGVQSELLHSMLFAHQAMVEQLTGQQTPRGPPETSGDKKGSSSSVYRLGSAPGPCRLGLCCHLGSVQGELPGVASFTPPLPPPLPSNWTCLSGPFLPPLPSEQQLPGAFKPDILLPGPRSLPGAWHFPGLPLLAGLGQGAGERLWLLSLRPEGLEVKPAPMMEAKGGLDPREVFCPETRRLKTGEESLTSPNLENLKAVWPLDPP
# Procedure, shortened: as §1
# ETS2 = molecular target: T8, ETS2 (Homo sapiens, UniProt P15036 1-469); settings: protein: recombinant; tags: N-terminal GST; dsDNA, one strand shown
# T8 sequence: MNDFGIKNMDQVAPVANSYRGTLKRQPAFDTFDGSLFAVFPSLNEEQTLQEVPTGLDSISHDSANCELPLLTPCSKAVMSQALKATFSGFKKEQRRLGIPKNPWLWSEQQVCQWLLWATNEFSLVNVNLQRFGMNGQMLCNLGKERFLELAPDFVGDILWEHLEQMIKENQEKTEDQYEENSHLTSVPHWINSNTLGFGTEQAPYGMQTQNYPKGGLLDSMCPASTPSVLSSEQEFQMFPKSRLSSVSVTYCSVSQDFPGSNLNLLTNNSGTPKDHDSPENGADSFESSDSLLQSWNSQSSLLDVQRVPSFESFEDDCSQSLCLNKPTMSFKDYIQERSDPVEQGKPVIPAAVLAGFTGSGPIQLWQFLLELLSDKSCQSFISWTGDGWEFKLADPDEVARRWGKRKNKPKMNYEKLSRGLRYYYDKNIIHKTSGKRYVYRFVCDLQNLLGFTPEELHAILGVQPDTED
# Procedure, shortened: as §1
# SPDEF = molecular target: T9, SPDEF (Homo sapiens, UniProt O95238 1-335); settings: protein: recombinant; tags: N-terminal GST; dsDNA, one strand shown
# T9 sequence: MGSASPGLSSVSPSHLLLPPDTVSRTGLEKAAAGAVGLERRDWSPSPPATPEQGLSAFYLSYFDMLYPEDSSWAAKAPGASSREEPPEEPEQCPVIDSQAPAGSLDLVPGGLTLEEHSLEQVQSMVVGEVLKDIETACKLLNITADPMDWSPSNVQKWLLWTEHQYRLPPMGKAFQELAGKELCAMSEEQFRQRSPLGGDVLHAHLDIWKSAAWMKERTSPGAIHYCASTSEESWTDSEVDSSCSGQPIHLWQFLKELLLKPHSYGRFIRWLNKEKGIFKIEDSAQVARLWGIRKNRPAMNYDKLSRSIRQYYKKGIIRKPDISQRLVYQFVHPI
# Procedure, shortened: as §1
# ETV7 = molecular target: T10, ETV7 (Homo sapiens, UniProt Q9Y603 1-341); settings: protein: recombinant; tags: N-terminal GST; dsDNA, one strand shown
# T10 sequence: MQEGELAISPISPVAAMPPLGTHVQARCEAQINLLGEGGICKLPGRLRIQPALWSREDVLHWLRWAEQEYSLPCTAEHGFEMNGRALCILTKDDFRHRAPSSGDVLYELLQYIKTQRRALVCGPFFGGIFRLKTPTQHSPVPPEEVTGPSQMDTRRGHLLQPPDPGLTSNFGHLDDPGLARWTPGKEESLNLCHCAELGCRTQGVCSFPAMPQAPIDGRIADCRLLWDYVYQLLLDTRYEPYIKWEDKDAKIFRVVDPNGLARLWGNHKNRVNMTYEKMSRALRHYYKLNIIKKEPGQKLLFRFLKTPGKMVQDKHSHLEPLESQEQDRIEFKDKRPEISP
# Procedure, shortened: as §1
# ELF5 = molecular target: T11, ELF5 (Homo sapiens, UniProt Q9UKW6-2 1-255); settings: protein: recombinant; tags: N-terminal GST; dsDNA, one strand shown
# T11 sequence: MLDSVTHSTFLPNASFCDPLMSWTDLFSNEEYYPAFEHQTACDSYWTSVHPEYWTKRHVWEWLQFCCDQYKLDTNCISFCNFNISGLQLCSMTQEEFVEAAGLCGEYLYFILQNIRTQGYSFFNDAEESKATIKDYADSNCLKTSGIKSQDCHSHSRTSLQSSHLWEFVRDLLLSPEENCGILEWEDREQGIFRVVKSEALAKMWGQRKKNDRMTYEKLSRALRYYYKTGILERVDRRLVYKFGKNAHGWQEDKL
# Procedure, shortened: as §1
# ETV3 = molecular target: T12, ETV3 (Homo sapiens, UniProt P41162-2 1-143); settings: protein: recombinant; tags: N-terminal GST; dsDNA, one strand shown
# T12 sequence: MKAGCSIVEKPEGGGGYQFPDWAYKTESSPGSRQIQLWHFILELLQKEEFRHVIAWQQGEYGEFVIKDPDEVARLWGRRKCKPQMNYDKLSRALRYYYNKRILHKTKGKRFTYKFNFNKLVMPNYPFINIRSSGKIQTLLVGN
# Procedure, shortened: as §1
# ETV6 = ETV6 (Homo sapiens, UniProt P41212 1-452); settings: protein: recombinant; tags: N-terminal GST; dsDNA, one strand shown
# Sequence of ETV6 (P41212 whole entry): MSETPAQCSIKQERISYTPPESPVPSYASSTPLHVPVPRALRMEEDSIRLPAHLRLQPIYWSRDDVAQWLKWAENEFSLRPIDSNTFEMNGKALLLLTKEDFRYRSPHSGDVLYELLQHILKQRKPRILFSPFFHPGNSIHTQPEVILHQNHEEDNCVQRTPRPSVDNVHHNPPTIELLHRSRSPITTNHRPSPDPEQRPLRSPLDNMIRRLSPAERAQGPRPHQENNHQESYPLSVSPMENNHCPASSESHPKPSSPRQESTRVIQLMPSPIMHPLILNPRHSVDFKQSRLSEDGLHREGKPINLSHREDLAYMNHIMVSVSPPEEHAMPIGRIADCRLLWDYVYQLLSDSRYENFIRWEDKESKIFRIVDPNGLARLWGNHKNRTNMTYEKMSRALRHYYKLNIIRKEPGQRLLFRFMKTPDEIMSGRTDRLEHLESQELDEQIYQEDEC
# Procedure, shortened: as §1
sequence,measurement,setting,value
TATAGT,binding signal,FEV,"1.03 fold enrichment (6-mer frequency, TF over GST control)"
same,binding signal,ETV5,"1.11 fold enrichment (6-mer frequency, TF over GST control)"
same,binding signal,HSF1,"1.07 fold enrichment (6-mer frequency, TF over GST control)"
same,binding signal,SPIC,"1.09 fold enrichment (6-mer frequency, TF over GST control)"
same,binding signal,ELF4,"1.03 fold enrichment (6-mer frequency, TF over GST control)"
same,binding signal,ELK4,"1.31 fold enrichment (6-mer frequency, TF over GST control)"
same,binding signal,ETV2,"1.12 fold enrichment (6-mer frequency, TF over GST control)"
same,binding signal,ELF3,"1.28 fold enrichment (6-mer frequency, TF over GST control)"
same,binding signal,CRX,"1.34 fold enrichment (6-mer frequency, TF over GST control)"
same,binding signal,ETV1,"1.11 fold enrichment (6-mer frequency, TF over GST control)"
same,binding signal,ERF,"1.16 fold enrichment (6-mer frequency, TF over GST control)"
same,binding signal,ETV3L,"1.06 fold enrichment (6-mer frequency, TF over GST control)"
same,binding signal,ETS2,"1.02 fold enrichment (6-mer frequency, TF over GST control)"
same,binding signal,SPDEF,"1.02 fold enrichment (6-mer frequency, TF over GST control)"
same,binding signal,ETV7,"1.2 fold enrichment (6-mer frequency, TF over GST control)"
same,binding signal,ELF5,"1.04 fold enrichment (6-mer frequency, TF over GST control)"
same,binding signal,ETV3,"1.06 fold enrichment (6-mer frequency, TF over GST control)"
same,binding signal,ETV6,"1.09 fold enrichment (6-mer frequency, TF over GST control)"

# From PMC7862700, “An all-to-all approach to the identification of sequence-specific readers for epigenetic DNA modifications on cytosine”
